From PubChem BioAssay
Active and inactive are the calls of the source.

Tests used:
[1] = optical density shifts of acrAB sulA E. coli – strain DRC41, OD650, 48 h, E. coli filamentation inducer project, primary screen (AID 1152); settings: higher = more signal, called active from +8 up or from −8 down;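 note: E. coli MC1000 strain DRC41 lacking acrAB efflux pump and sulA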
[2] = probe aLefty1 binding on compound microarray – biochemical, small-molecule microarray, 635/667 nm fluorescence, primary screen (AID 1153); settings: higher = more signal;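 note: score merges spot fluorescence with signal-to-noise ratio from the scanned slide images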
[3] = plasmodial surface anion channel blockers, osmotic lysis – cell-based, P. falciparum Indochina, OD700, 1 h, primary screen (AID 1154); settings: P. falciparum Indochina infected RBC osmotic lysis, higher = more signal, called active from +8 up or from −8 down
[4] = plasmodial surface anion channel blockers, osmotic lysis – cell-based, P. falciparum Indochina, OD700, 2 h, primary screen (AID 1155);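 note: lysis reports solute entry through the parasite surface anion channel PSAC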; settings: P. falciparum Indochina infected erythrocytes, higher = more signal, called active from +8 up or from −8 down
[5] = changes in parasitized red cell lysis, either direction – P. falciparum Indochina, OD700, 3 h, PSAC antagonist project, primary screen (AID 1156); settings: P. falciparum-infected erythrocytes, osmotic lysis, higher = more signal, called active from +8 up or from −8 down
[6] = plasmodial surface anion channel blockers, osmotic lysis – cell-based, P. falciparum Indochina, OD700, 18 h, primary screen (AID 1157); settings: P. falciparum Indochina infected erythrocytes, osmotic lysis OD700, 18 h; higher = more signal, called active from +8 up or from −8 down
[7] = S6 kinase pathway phospho-S6 level changes – cell-based, A549, cytoblot, luminescence, serum-stimulated, primary screen (AID 1158); settings: 5 h, higher = more signal;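 note: serum-stimulated A549 lung adenocarcinoma cells; signal is phosphorylated S6 detected by cytoblot immunostaining with HRP secondary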
[8] = target: NADPH oxidase 2 (Homo sapiens) (UniProt P04839); experiment: compounds shifting NOX2 Amplex Red fluorescence – cell-based, HEK293-NOX2, PMA-stimulated, NOX inhibitor project, primary screen (AID 1159); settings: 45 min, higher = more signal, called active from +8 up or from −8 down; note: test concentration not given here
Sequence of NADPH oxidase 2 (Homo sapiens) (P04839 whole entry, looked up): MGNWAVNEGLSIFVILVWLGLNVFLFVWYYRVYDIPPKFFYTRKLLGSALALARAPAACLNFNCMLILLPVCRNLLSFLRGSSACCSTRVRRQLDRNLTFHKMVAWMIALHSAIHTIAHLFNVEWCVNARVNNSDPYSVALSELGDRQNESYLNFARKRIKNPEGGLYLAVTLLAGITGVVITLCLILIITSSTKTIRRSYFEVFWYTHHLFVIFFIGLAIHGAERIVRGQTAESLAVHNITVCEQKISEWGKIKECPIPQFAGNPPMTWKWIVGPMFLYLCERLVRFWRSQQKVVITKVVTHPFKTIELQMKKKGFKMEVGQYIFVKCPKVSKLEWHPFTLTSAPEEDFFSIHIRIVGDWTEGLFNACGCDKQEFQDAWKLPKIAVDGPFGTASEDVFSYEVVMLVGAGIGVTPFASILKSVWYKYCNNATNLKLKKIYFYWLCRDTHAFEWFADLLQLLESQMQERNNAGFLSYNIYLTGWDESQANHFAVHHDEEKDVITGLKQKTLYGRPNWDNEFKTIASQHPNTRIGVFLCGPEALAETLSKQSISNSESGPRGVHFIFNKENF

[9] = target: NADPH oxidase 4 (Homo sapiens) (UniProt Q9NPH5); experiment: compounds shifting NOX4 Amplex Red fluorescence – cell-based, HEK293-NOX4, tetracycline-induced, NOX inhibitor project, primary screen (AID 1160); settings: HEK293-NOX4, Amplex Red H2O2 fluorescence, 45 min; higher = more signal, called active from +8 up or from −8 down
Sequence of NADPH oxidase 4 (Homo sapiens) (Q9NPH5 whole entry, looked up): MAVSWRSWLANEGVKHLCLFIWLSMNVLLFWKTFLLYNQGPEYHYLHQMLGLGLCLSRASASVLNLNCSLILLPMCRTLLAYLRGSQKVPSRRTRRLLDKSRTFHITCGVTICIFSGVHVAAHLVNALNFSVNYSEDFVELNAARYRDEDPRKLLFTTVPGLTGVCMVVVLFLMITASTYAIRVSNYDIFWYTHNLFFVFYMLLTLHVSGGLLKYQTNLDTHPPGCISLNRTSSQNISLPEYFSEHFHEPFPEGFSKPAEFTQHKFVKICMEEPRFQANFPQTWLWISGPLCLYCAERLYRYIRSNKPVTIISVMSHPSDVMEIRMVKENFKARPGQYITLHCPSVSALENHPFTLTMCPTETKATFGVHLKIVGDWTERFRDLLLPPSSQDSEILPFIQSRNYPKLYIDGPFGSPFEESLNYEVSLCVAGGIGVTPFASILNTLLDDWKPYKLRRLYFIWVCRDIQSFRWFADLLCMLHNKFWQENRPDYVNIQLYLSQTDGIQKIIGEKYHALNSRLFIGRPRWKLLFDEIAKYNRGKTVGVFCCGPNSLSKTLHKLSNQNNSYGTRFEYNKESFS

[10] = target: NADPH oxidase 5 (Homo sapiens) (UniProt Q96PH1); experiment: compounds shifting NOX5 Amplex Red fluorescence – cell-based, HEK293-NOX5, NOX inhibitor project, primary screen (AID 1161); settings: HEK293-NOX5, ionomycin, 45 min, higher = more signal
Sequence of NADPH oxidase 5 (Homo sapiens) (Q96PH1 whole entry, looked up): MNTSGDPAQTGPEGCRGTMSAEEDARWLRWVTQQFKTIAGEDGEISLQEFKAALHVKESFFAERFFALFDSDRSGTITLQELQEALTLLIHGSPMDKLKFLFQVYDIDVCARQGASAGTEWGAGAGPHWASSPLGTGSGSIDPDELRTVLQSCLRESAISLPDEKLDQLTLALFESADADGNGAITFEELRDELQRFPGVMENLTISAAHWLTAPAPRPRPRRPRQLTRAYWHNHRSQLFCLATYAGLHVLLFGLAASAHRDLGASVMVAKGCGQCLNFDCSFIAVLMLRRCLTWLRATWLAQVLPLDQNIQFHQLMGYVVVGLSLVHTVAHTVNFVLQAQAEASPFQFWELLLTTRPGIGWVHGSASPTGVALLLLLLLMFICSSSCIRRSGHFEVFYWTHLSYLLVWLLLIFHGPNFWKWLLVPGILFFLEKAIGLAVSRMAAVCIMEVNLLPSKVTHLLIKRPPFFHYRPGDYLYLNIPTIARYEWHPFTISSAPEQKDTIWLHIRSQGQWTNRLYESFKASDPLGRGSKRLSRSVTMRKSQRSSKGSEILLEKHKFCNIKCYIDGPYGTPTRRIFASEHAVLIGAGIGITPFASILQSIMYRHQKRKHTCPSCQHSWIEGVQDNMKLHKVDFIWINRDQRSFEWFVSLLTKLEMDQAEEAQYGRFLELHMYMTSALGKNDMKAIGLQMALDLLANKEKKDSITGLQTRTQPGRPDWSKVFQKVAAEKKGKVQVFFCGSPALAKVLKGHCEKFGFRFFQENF

Row | SMILES | z-score [1] | composite z-score [2] | z-score [3] | z-score [4] | z-score [5] | z-score [6] | z-score [7] | z-score [8] | z-score [9] | z-score [10]
1 | CN(C)C(=O)[C@]1(CCC(=O)OC(C)(C)C)N=C(c2ccc(OCCCO)cc2)O[C@@H]1c1ccccc1CN=[N+]=[N-] | 0.636 (inactive) | -0.182 | 29.8 (active) | 25.2 (active) | 2.29 (inactive) | 3.77 (inactive) | -0.175 | 0.629 (inactive) | 2.22 (inactive) | 1.19
2 | OCCCC1=CC(c2ccc(CN3CCCC3)cc2)N(Cc2cc3c(cc2Br)OCO3)CC1 (stereo not given) | 0.0676 (inactive) | 0.192 | 3.7 (inactive) | 0.63 (inactive) | 0.795 (inactive) | 0.601 (inactive) | -0.187 | -3.1 (inactive) | -1.21 (inactive) | -1.2
3 | CC(C)[Si]1(C(C)C)OCc2cc(-c3ccc(-c4ccc(Cl)c(Cl)c4)o3)nc(-c3ccccc3)c21 | -0.618 (inactive) | -0.0501 | 1.01 (inactive) | 0.394 (inactive) | 0.6 (inactive) | 0.138 (inactive) | -0.106 | 0.237 (inactive) | -1.35 (inactive) | 0.701
4 | CC[C@@H]1O[Si](C(C)C)(C(C)C)c2c1cc(-c1cc(C)c(OC)c(C)c1)nc2-c1ccc(Oc2ccccc2)cc1 | -0.109 (inactive) | 0.0101 | -0.261 (inactive) | 0.26 (inactive) | 0.827 (inactive) | 0.311 (inactive) | 0.189 | -1.36 (inactive) | -0.672 (inactive) | -2.04
5 | C=CCNC(=O)[C@@H]1[C@H]2C(=O)O[C@H](c3ccccc3)[C@H](c3ccccc3)N2[C@H](c2ccccc2OCCO)[C@@]12C(=O)Nc1ccc(C#CCCO)cc12 | -2.32 (inactive) | -0.674 | 5.68 (inactive) | 1.15 (inactive) | 0.206 (inactive) | 0.778 (inactive) | 0.0309 | 0.734 (inactive) | 0.627 (inactive) | 0.849
6 | COc1ccc(C#Cc2ccc3c(c2)[C@]2(C(=O)N3)[C@H](c3ccc(O)cc3)N3[C@H](c4ccccc4)[C@H](c4ccccc4)OC(=O)[C@H]3[C@@H]2C(=O)Nc2nc3ccccc3s2)cc1 | 1.38 (inactive) | 0.0994 | 0.92 (inactive) | 0.347 (inactive) | 2.43 (inactive) | 0.59 (inactive) | 0.498 | 1.13 (inactive) | -0.838 (inactive) | -1.34
7 | CCOC(=O)C[C@H]1[C@H](OC(=O)c2cc3ccccc3oc2=O)[C@@H](NC(=O)c2ccc3ccccc3n2)c2cc(OCCCO)ccc2N1C(=O)Cc1ccc(OC)cc1 | 0.116 (inactive) | 0.0774 | 8.66 (active) | 1.33 (inactive) | 0.635 (inactive) | 0.745 (inactive) | -0.0026 | 1.01 (inactive) | 1 (inactive) | 1.53
8 | O=C1C[C@]2(c3ccc([N+](=O)[O-])cc3)C(=O)N(C3CC3)c3cc(CO)ccc3[C@H]2N1CC12CC3CC(CC(C3)C1)C2 | -0.829 (inactive) | 0.599 | 0.617 (inactive) | -0.0621 (inactive) | 0.474 (inactive) | 0.255 (inactive) | 0.204 | 1.36 (inactive) | -1.64 (inactive) | 0.0712
9 | [N-]=[N+]=NCc1ccccc1[C@@H]1OC(c2ccc(OCCCO)cc2)=N[C@]1(CCS(=O)(=O)c1ccccc1)C(=O)O | -0.0791 (inactive) | 0.186 | 18.8 (active) | 4.31 (inactive) | 0.296 (inactive) | 0.716 (inactive) | -0.0381 | 1.19 (inactive) | 1.33 (inactive) | 2.11
10 | CCCCCCCCCCC(O)C1C=CC2C(=O)N(c3ccccc3)C(=O)C2N1Nc1ccc(C#N)cc1 (stereo not given) | -1.08 (inactive) | 0.571 | 6.7 (inactive) | 2.33 (inactive) | 0.0103 (inactive) | 2.3 (inactive) | -0.817 | -1.32 (inactive) | 0.0477 (inactive) | -0.266
11 | NC(=O)NCC#Cc1ccc2c(c1)[C@]1(C(=O)N2)[C@H](c2ccccc2OCCO)N2[C@H](c3ccccc3)[C@H](c3ccccc3)OC(=O)[C@H]2[C@@H]1C(=O)NC[C@H](O)c1ccccc1 | 2.83 (inactive) | -0.103 | 0.925 (inactive) | -0.918 (inactive) | -0.313 (inactive) | -1.54 (inactive) | 2.83 | 1.74 (inactive) | 0.869 (inactive) | 0.062
12 | CN(C)CCCCCCNC(=O)[C@@H]1C[C@@H]2C(=O)N3CCC[C@H]3C(=O)N2[C@@H]1c1cccc(OCCO)c1 | -0.305 (inactive) | 0.0231 | 3.6 (inactive) | 0.456 (inactive) | 0.77 (inactive) | 0.448 (inactive) | -0.701 | 1.03 (inactive) | -0.884 (inactive) | 0.837
13 | C=CCC(OC(C)=O)[C@@H]1[C@@H](N(Cc2ccc(-c3cccc(C(F)(F)F)c3)o2)C(=O)Cc2ccc(OC)cc2)c2cc(OCCCO)ccc2N1C(=O)c1ccc(-c2ccccc2)cc1 (stereo not given in full) | -1.12 (inactive) | 0.235 | 0.922 (inactive) | -0.393 (inactive) | 1.81 (inactive) | 0.0651 (inactive) | -0.199 | -1.2 (inactive) | -1.15 (inactive) | -1.35
